In ChEMBL document CHEMBL1961873, “Compounds: GSK PKIS; Assays: Nanosyn kinase panel” (2012) one finds inhibition data, which are given here for one compound.

The target in test [1] is Sphingosine kinase 1 (Homo sapiens) (UniProt Q9NYA1). The note with it: at 1 µM.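 Further: mean SPHK1 inhibition value reported from the GSK PKIS kinase panel screen.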
Test [2] addresses T1, Sphingosine kinase 2 (Homo sapiens) (UniProt Q9NRA0).
T1 sequence (whole entry): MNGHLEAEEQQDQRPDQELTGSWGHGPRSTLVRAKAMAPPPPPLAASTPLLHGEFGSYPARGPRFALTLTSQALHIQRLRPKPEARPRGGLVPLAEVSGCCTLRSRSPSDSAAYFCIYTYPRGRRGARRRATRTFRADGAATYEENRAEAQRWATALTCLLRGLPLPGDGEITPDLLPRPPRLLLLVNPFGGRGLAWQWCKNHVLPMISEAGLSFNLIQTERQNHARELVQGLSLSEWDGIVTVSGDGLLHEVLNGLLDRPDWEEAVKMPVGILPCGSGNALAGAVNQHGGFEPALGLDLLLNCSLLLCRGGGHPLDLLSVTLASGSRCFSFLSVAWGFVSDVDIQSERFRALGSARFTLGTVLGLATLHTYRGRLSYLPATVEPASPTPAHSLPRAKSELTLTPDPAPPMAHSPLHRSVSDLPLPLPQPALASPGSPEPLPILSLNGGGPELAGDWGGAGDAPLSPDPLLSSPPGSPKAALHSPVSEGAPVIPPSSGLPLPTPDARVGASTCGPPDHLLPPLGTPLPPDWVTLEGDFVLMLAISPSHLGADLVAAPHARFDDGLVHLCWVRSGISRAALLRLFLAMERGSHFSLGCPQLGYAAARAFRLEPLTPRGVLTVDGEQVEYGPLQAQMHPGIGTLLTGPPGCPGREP
The note with it: at 0.1 µM.

Test [3] has as its target T1, Sphingosine kinase 2 (Homo sapiens). To be noted: at 1 µM.
The target in test [4] is Casein kinase II subunit alpha (Homo sapiens) (UniProt P68400). To be noted: at 0.1 µM.
The target is the same in test [5]. The note with it: at 1 µM.
Test [6] deals with T2, Inhibitor of nuclear factor kappa-B kinase subunit alpha (Homo sapiens) (UniProt O15111).
T2 sequence (whole entry): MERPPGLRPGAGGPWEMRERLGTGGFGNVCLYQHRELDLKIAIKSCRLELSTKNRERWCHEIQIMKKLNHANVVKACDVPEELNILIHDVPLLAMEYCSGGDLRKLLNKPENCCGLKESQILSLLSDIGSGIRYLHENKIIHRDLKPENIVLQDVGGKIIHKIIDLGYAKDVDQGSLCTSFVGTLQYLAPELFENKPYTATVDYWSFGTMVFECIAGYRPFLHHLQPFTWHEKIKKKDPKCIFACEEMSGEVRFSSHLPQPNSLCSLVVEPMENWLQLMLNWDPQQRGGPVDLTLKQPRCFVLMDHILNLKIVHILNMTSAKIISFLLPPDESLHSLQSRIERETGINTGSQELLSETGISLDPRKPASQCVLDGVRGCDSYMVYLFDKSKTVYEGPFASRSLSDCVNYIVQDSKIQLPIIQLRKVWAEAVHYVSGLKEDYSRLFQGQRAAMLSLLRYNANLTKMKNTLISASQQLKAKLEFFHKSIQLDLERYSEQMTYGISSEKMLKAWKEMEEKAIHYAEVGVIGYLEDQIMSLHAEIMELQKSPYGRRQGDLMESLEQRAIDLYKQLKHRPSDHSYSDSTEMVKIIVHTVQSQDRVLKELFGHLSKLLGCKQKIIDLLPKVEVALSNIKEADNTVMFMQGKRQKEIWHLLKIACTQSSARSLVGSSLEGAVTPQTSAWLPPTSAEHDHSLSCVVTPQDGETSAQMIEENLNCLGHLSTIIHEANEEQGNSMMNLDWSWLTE
To be noted: at 0.1 µM.

In test [7] the target is T2, Inhibitor of nuclear factor kappa-B kinase subunit alpha (Homo sapiens). To be noted: at 1 µM.
Test [8] addresses T3, Inhibitor of nuclear factor kappa-B kinase subunit beta (Homo sapiens) (UniProt O14920).
T3 sequence (whole entry): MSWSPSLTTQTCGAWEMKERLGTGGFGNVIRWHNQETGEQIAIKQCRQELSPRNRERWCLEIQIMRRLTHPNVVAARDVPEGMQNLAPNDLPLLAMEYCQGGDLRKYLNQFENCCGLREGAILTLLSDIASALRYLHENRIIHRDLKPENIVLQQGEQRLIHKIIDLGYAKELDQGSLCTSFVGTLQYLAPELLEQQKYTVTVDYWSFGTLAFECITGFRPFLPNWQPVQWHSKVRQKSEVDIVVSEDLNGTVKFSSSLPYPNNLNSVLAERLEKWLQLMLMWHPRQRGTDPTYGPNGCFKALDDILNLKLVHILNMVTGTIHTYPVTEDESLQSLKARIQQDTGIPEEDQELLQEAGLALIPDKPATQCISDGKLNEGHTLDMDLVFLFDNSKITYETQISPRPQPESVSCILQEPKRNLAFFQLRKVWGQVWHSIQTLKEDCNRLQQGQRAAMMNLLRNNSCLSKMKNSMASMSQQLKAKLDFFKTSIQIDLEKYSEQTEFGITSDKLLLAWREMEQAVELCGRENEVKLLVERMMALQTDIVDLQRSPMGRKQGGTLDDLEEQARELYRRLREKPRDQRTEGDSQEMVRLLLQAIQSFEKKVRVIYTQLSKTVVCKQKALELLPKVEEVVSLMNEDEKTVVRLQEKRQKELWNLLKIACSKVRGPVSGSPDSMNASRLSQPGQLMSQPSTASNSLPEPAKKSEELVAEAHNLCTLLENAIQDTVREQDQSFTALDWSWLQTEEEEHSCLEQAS
To be noted: at 0.1 µM.

The target of test [9] is T3, Inhibitor of nuclear factor kappa-B kinase subunit beta (Homo sapiens). To be noted: at 1 µM.
Test [10] concerns the target T4, Inhibitor of nuclear factor kappa-B kinase subunit epsilon (Homo sapiens) (UniProt Q14164).
T4 sequence (whole entry): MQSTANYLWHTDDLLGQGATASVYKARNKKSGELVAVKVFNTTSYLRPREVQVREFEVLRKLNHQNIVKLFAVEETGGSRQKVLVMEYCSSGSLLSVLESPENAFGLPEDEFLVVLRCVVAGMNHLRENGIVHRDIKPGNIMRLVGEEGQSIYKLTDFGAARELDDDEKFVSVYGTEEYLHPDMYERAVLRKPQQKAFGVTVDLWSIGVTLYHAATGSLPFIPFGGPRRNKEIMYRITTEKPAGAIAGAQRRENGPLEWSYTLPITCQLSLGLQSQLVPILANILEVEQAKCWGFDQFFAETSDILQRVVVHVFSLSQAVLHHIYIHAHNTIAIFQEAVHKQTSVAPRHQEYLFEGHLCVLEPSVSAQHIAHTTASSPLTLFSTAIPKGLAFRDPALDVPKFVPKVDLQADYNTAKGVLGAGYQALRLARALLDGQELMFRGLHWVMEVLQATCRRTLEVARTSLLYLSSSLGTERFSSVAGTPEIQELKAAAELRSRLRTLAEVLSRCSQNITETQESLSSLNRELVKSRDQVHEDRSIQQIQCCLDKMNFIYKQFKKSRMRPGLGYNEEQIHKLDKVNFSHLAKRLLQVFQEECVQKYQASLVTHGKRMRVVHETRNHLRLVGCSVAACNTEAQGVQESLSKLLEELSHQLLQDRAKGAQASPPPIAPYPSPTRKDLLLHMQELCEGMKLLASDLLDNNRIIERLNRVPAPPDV
To be noted: at 0.1 µM.

Test [11] has as its target T4, Inhibitor of nuclear factor kappa-B kinase subunit epsilon (Homo sapiens). To be noted: at 1 µM.
In test [12] the target is T5, Serine/threonine-protein kinase Nek1 (Homo sapiens) (UniProt Q96PY6).
T5 sequence (whole entry): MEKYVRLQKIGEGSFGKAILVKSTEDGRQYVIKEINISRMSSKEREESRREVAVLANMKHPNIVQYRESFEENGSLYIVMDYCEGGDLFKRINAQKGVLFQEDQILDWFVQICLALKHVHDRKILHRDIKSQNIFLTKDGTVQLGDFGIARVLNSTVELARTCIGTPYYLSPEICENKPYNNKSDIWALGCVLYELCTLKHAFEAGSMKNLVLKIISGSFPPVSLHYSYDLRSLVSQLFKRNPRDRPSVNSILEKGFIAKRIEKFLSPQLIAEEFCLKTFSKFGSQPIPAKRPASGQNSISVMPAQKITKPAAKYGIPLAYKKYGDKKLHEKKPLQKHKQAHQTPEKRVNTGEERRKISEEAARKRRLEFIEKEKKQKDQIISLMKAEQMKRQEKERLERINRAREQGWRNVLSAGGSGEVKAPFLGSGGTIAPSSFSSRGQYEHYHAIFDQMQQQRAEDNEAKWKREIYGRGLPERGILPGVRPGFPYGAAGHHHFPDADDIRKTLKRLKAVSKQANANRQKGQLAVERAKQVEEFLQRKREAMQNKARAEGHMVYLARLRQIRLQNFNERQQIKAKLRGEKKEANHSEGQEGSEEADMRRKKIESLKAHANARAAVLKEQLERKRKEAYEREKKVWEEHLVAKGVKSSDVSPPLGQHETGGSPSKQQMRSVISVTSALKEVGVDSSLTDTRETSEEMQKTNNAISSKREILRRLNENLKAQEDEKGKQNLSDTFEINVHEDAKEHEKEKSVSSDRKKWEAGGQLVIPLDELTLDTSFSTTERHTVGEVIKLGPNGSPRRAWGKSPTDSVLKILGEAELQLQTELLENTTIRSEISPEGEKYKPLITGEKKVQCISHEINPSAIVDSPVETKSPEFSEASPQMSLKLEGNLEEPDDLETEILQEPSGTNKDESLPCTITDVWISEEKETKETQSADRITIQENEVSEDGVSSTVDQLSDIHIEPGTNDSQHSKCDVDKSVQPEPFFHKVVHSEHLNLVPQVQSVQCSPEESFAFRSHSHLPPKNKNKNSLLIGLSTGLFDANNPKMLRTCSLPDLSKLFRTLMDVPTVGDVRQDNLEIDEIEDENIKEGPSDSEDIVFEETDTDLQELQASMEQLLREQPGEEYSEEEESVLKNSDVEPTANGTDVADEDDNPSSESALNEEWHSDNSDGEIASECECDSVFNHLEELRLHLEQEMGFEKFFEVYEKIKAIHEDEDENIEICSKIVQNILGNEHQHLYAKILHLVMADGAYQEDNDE
The note with it: at 0.1 µM.

The target of test [13] is T5, Serine/threonine-protein kinase Nek1 (Homo sapiens). To be noted: at 1 µM.
For test [14], the target named is T6, Serine/threonine-protein kinase Nek2 (Homo sapiens) (UniProt P51955).
T6 sequence (whole entry): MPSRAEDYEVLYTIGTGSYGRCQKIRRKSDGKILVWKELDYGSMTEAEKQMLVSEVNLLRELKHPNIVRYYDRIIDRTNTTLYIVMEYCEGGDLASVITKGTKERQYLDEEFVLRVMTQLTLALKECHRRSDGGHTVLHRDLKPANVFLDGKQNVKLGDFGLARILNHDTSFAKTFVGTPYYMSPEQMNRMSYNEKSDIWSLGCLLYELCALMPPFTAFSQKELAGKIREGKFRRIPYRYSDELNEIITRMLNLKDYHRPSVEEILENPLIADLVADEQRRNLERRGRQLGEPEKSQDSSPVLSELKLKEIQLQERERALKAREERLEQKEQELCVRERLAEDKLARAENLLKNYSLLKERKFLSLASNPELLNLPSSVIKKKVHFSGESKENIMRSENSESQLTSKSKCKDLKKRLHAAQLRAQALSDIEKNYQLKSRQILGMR
The note with it: at 0.1 µM.

For test [15], the target named is T6, Serine/threonine-protein kinase Nek2 (Homo sapiens). To be noted: at 1 µM.
Test [16] has as its target Serine/threonine-protein kinase Nek6 (Homo sapiens) (UniProt Q9HC98). To be noted: at 0.1 µM.
Test [17] has the same target. The note with it: at 1 µM.
The target in test [18] is Serine/threonine-protein kinase Nek7 (Homo sapiens) (UniProt Q8TDX7). The note with it: at 0.1 µM.
The target is the same in test [19]. To be noted: at 1 µM.
Test [20] has as its target T7, Serine/threonine-protein kinase Nek9 (Homo sapiens) (UniProt Q8TD19).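 Further: reported value is the mean percent inhibition of NEK9.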
T7 sequence (whole entry): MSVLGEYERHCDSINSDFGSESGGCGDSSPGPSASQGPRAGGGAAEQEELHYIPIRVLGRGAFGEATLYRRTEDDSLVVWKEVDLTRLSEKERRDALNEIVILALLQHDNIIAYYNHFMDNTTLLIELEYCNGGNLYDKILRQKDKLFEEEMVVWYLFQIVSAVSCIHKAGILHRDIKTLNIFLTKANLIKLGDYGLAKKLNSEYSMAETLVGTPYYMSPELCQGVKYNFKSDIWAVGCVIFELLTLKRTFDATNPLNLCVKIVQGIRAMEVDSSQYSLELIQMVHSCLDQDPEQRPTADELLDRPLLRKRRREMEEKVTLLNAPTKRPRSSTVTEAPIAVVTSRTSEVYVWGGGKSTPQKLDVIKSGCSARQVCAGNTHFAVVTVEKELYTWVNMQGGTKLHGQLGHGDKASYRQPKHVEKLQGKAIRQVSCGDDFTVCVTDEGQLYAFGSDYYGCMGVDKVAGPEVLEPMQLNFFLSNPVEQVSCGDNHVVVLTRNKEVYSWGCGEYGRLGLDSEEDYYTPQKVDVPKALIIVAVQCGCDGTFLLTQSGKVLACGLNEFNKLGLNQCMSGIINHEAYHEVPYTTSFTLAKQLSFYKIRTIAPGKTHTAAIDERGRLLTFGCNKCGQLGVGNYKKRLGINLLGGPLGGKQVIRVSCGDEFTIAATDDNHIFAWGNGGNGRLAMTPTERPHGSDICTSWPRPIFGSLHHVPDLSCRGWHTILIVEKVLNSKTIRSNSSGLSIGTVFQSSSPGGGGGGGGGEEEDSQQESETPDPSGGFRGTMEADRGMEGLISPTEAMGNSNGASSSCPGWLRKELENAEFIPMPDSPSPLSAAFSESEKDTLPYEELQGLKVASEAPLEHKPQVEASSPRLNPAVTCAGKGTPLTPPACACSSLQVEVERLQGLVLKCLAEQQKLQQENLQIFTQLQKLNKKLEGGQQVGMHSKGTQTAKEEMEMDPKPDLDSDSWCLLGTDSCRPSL
To be noted: at 0.1 µM.

Serine/threonine-protein kinase Nek7 (Homo sapiens), sequence (Q8TDX7 whole entry, looked up): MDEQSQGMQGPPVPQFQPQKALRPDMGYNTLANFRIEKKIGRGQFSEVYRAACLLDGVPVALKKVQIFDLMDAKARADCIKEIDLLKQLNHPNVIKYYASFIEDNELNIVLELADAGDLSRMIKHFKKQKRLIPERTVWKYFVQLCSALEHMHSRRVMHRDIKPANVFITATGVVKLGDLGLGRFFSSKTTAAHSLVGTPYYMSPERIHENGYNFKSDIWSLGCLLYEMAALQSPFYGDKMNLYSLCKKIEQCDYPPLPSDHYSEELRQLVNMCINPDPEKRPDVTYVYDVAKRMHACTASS
Serine/threonine-protein kinase Nek6 (Homo sapiens), sequence (Q9HC98 whole entry): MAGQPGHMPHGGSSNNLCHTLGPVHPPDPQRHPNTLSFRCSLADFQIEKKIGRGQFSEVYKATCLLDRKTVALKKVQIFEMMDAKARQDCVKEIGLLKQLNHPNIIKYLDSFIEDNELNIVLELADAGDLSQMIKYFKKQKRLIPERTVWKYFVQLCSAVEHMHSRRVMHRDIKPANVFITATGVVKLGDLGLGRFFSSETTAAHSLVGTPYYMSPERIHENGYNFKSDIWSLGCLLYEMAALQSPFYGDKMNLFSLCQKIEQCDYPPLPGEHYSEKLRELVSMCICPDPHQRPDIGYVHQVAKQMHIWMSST
Casein kinase II subunit alpha (Homo sapiens), sequence (P68400 whole entry, looked up): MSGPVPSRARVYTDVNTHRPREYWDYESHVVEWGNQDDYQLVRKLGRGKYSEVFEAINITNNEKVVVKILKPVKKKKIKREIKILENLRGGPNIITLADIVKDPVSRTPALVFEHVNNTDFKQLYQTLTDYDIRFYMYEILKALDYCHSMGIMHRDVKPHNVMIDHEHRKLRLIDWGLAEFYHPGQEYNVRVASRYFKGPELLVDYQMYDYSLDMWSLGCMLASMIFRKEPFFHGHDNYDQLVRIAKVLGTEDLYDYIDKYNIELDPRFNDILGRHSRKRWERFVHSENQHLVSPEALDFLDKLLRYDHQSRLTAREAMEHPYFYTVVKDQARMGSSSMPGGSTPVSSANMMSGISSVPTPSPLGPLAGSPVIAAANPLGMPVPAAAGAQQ
Sphingosine kinase 1 (Homo sapiens), sequence (Q9NYA1 whole entry): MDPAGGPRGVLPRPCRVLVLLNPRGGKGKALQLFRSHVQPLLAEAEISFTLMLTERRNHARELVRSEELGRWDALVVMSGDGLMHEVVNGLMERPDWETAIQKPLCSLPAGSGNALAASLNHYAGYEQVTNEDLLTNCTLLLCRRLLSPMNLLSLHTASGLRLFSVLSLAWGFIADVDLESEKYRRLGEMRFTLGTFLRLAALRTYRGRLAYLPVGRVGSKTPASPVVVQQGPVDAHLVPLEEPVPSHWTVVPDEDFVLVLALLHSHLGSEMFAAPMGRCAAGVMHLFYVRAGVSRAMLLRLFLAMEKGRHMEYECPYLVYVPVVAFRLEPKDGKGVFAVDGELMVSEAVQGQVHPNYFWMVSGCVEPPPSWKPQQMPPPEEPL

Consider `Cc1ccc(-c2cc3c(NC(=O)C4CC4)ncnc3o2)cc1`, for which the inhibition – broadly, the relative decrease from the control value, in per cent – is -8.41% in test [1]; -0.23% in test [2]; -0.24% in [3]; 2.02% in test [4]; 10.8% in test [5]; 4.84% in [6]. Moreover, the inhibition in test [7] worked out at 1.2%; in test [8] it was 2.98%; in [9], 4.2%; in test [10], 4.06%; in [11] it was 6.07%; in [12], 1.85%. Besides, the inhibition in test [13] turned out to be 3.91%; in [14], 4.58%; in test [15], 4.89%; in test [16], 3.4%; in [17], 0.29%; in test [18] it was 3.17%. Besides, the inhibition in [19] came to 3.35%; in [20] it was 3.07%.
